# An excerpt weighted towards active compounds, which were near 5.9% of everything screened.
# VP16 counter: Gal4-VP16 reporter inhibition counter-screen; Drosophila S2 Gal4-VP16 UAS-luciferase, luminescence, 20 h; Potency, µM (top dose mostly 53.6 µM), for inactives: at the top dose activity, negative = inhibition, most hits filed as inhibitors; 310,000 tested, 3.5% active; AID 2546;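 further: Gal4-VP16 expression switched on by copper sulfate through the metallothionein promoter; potency means the concentration at half of the fitted maximal effect; nearly all actives have a fitted effect of over 50% in size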
# TrxR1 inh: rat TrxR1 inhibition. O89049. recombinant rTrxR1, NADPH fluorescence consumption, selenite substrate. Potency, µM (series often up to 114 µM), for the others: at the top dose activity change, negative = inhibition, most hits filed as inhibitors. 390,000 tested, 1% active. AID 588453; further: potency means the concentration at half of the fitted maximal effect; nearly all actives have a fitted effect of over 65% in size
#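 Rat TrxR1 (90 nM in the dispensed reagent) was pre-reduced with 400 uM NADPH for 5 min at room temperature, then incubated with compound for 15 min. After 400 uM selenite was added, NADPH fluorescence (Ex 340/Em 450 nm) was followed for 8 min.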
# GALK inh: blocks human galactokinase activity. P51570. Purified GALK, Kinase-Glo residual ATP luminescence. Potency, µM (doses to about 57.5 µM), without a hit: at the highest dose activity change, negative = inhibition, actives largely listed as inhibitors. 270,000 tested, 0.007% active. AID 1868; further: potency means the concentration at half of the fitted maximal effect
# Target sequence (P51570 whole entry, looked up): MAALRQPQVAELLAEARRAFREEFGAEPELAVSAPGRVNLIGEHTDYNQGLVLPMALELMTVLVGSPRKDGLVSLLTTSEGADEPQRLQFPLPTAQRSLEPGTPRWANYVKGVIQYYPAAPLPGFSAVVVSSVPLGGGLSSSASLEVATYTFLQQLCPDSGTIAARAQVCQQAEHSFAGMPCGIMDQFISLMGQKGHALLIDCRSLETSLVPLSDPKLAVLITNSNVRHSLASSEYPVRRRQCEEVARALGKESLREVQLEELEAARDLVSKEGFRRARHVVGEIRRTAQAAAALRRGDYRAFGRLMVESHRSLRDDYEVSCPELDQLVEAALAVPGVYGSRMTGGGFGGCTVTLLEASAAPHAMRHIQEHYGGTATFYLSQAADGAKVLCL
#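 Kinase-Glo Plus luminescence measured ATP left after a 1 h room-temperature reaction. The reaction used 5 nM GALK, 100 uM galactose and 35 uM ATP at pH 8.0 (20 mM HEPES, 5 mM MgCl2, 60 mM NaCl, 1 mM DTT, 0.01% BSA).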
# RORgamma inh: ROR gamma (mouse) transcription inhibition; P51450; Drosophila S2 Gal4-RORgamma UAS-luciferase reporter, 20 h; Potency, µM (top dose mostly 53.6 µM), for inactives: at the highest dose activity change, negative = inhibition, hits mostly inhibitors; 310,000 tested, 5.4% active; AID 2551; further: potency means the concentration at half of the fitted maximal effect; nearly all actives have a fitted effect of over 60% in size
#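 Schneider cells (Drosophila), stable Gal4 DBD–ROR gamma + UAS-luc; 1 hr cmpd preincubation; Cu2+ induction 700 uM final; 20 hr ambient; luminescence.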
# TrxR1 substrate: substrates of rat thioredoxin reductase 1; Potency, µM (doses to about 114 µM), without a hit: at the highest dose activity change, negative = substrate turnover; 390,000 tested, 0.01% active; O89049; purified TrxR1 substrate turnover, NADPH consumption readout; further: potency means the concentration at half of the fitted maximal effect; nearly all actives have a fitted effect of over 50% in size
#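 Rat TrxR1, dispensed at 90 nM, was prereduced with 400 uM NADPH (final) for 5 min at ~22 deg C, then incubated with compound 15 min before 400 uM selenite. A first-read NADPH fluorescence drop versus no-compound background flagged substrates.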
# Coupling enz: inhibits coupling enzyme system, counter-screen for aldolase hits; coupling enzyme system counterscreen, AmpLite Red fluorescence; activity change, negative = inhibition, % at 58.2 µM, hits read low; 290,000 tested, 0.67% active; AID 2472; in the data active means activity change below about -30%
#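 Compounds tested against the coupling enzymes alone at 57.5 uM final; readout was AmpLite Red fluorescence (525/598 nm) after 20 min at RT.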
# Active calls of the source: *; ? = inconclusive; / = no result given; [ ] = remark or other dose. Unless noted, the call rests on the fitted dose curve; in most records, active means well fitted curve in the direction sought with a large enough effect; inconclusive means small, poorly fitted or top-dose-only effect, or another doubt; inactive means no such curve, though single readings can be large; an effect the other way counts as inactive or inconclusive. On the % scale 0 is the no-effect control and ±100 the full control effect.
SMILES,VP16 counter,TrxR1 inh,GALK inh,RORgamma inh,TrxR1 substrate,Coupling enz
CCC1(C)Cc2c(sc3[nH]c(=O)[nH]c(=O)c23)CS1 (stereo not given),4%,?,3%,-5%,94%[57.1 µM],5
CCOc1ccc(C(=O)O/N=C(\N)c2ccccn2)cc1,10µM*,15%,12%,4.5µM*,2%,0
Cc1ccn2c(NC3CCCC3)c(-c3cccs3)nc2c1,-29%,10%[57.1 µM],-2%,10µM*,10%[57.1 µM],1
Cc1nn(-c2ccc(NC(=O)c3ccncc3)cc2)c(C)c1Cl,7.9µM*,6%,-2%,?,-4%,1
CCNc1nc(NC(C)C)nc(NC(C)(C)C)n1,-11%,19%,4%,3%,6%,0
CCOC(=O)CN1C(=O)C(O)(c2c(C)[nH]c3ccccc23)c2ccccc21 (stereo not given),4%,-2%,-7%,5%,-1%,-30*
Cc1cc([N+](=O)[O-])cc(/C=N\NC(=O)C2COc3ccccc3O2)c1O (stereo not given),4.5µM*,-1%,5%,2.2µM*,-11%,8
Cc1cccc(-n2c(-c3ccco3)nc3c(cnn3-c3ccc(F)cc3)c2=O)c1,/,10%,/,/,-2%,/
O=C1C2=C(c3ccccc31)[N+](=O)C1CCCCC1N2[O-] (stereo not given),0%,16%[57.1 µM],-2%,-30%,-2%[57.1 µM],-38*
O=c1c(O)c(-c2ccccc2)oc2ccccc12,7.1µM*,-4%,/,4µM*,-5%,1
CC(=O)C(/C=N/c1cc(-c2ccc(C)cc2)nn1-c1ccccc1)=C(\C)O,22µM*,11%,0%,?,7%[57.1 µM],2
CCN1C(=O)/C(=C2\SC(=S)N(c3c(C)n(C)n(-c4ccccc4)c3=O)C2=O)c2ccccc21,-10%[0.365 µM],-22%,0%,-35%,-4%,-5
COc1ccccc1CNC(=O)CSc1ccc(C)cc1,-17%,5%,1%,0%,-2%,-30*
COc1ccc2nc(N/C(N)=N/C(=S)Nc3cccc(C)c3)nc(C)c2c1,4.5µM*,18%,-4%,3.5µM*,16%,1
Cc1cc(SC#N)cc(C)c1NC(=O)CCl,5µM*,50µM*,0%,3.5µM*,-7%,1
O=C(c1ccc(Cl)cc1)c1ccc(CN2C(=O)c3ccccc3C2=O)o1,1%,1%[57.1 µM],0%,1%,3%[57.1 µM],1
S=C(NCc1ccco1)N1CCN(C(c2ccccc2)c2ccccc2)CC1,?,28%,-3%,13µM*,8%,4
COc1ccc(N/C(C)=C/C(=O)c2ccccc2)cc1,?,-16%,2%,10%,-13%,3
Cc1cccc(N2CN(Cc3cccnc3)CNC2=S)c1,4%,-5%[57.1 µM],2%,-5%,-5%,3
O=C(OCC(=O)N1CCCCC1)c1cc2ccccc2cc1O,-16%,6%[57.1 µM],5%,6%,5%[57.1 µM],2
CCc1ccccc1NC(=O)N1CCCn2nc(C)cc21,/,15%,/,/,6%,/
O=C(/C=C/c1ccccc1)Nc1ccc2c(c1)OCCO2,13µM*,12%[57.1 µM],-2%,10µM*,4%[57.1 µM],-10
COc1ccc(NC(=S)N/N=C/c2ccc(F)c(F)c2)cc1,5µM*,5%,0%,3.2µM*,-2%,0
COc1cccc(/C=N/Nc2nc(Nc3ccccc3)nc(-n3nc(C)cc3C)n2)c1O,2.5µM*,13%[57.1 µM],1%,1.1µM*,7%[57.1 µM],-4
Oc1ccc(Nc2nc(-c3ccccc3F)nc3ccccc23)cc1,1%,-27%,-2%,-4%,-13%,1
SMILES,VP16 counter,TrxR1 inh,GALK inh,RORgamma inh,TrxR1 substrate,Coupling enz
COc1cc2c(cc1OC)C(c1cc3cc(C)ccc3[nH]c1=O)N(C(=O)c1ccco1)CC2 (stereo not given),-1%,-7%[57.1 µM],16%,-1%,-7%[0.0914 µM],2
C=CCn1c(SCc2cc(=O)n3ccsc3n2)nc2cc(Cl)ccc2c1=O,-12%,18%[57.1 µM],0%,14%,2%,2
CC(=O)c1cc(O)c2ccccc2c1O,-10%,32µM*,-1%,-22%,-4%,-33*
Cc1[nH]c2ccccc2c1C(c1c(C)[nH]c2ccccc12)c1c(C)[nH]c2ccccc12,/,-19%,/,/,-2%,/
CCOc1ccc(/C=N/Nc2ccc(Cl)nn2)c(O)c1,2µM*,5%[57.1 µM],4%,1.6µM*,-1%[57.1 µM],1
COc1ccc(Br)cc1/C=C/C(=O)NC(=S)Nc1ccc(CN2CCOCC2)cc1,4.5µM*,18%,-1%,1.8µM*,4%,-4
COc1cc2c(cc1OC)CN(C(=O)c1cccs1)CC2,15%,15%[57.1 µM],-1%,4%,-6%,-5
CCOc1ccc(-c2c(C(=O)N/N=C/c3ccoc3)nnn2-c2nonc2N)cc1,?,16%,6%,?,0%,5
CC(=O)/C(N=Nc1ccc(C(=O)O)cc1[N+](=O)[O-])=C(\C)O,-2%,-1%,5%,0%,-14%,0
Cc1cccc(NC(=O)CSc2ncnc3sc(C)c(C)c23)n1,-12%,-25%,0%,16%,-14%,/
COc1cc(O)c(C(CC(=O)N2CCN(c3ccccc3)CC2)c2ccc(N(C)C)cc2)c(OC)c1 (stereo not given),-1%,-9%,0%,-18%,-8%,-5
COc1ccccc1-n1c(O)c(C=NCc2ccccn2)c2ccccc2c1=O,-16%,-14%,0%,-41%,-11%,-4
CC1(C)CC(CC(=O)Nc2ccccc2[N+](=O)[O-])C(=O)O1 (stereo not given),-5%,-3%,1%,7%,-2%,5
N/N=C(/Cc1nc2ccccc2[nH]1)c1ccc([N+](=O)[O-])cc1,?,11%[57.1 µM],5%,14µM*,-4%,1
O=C(NC1CCCCC1)N(Cc1nc2ccccc2c(=O)[nH]1)C1CCCCC1,-8%,-6%,2%,0%,3%,2
CCOC(=O)c1cn[nH]c1NC(=S)Nc1ccc(Cl)cc1,?,-1%[57.1 µM],-1%,2.8µM*,-2%[57.1 µM],-3
C=CCOC(=O)C1=C(C)N=c2s/c(=C3\C(=O)N(CC(=O)O)c4ccccc43)c(=O)n2C1c1ccc(OC)cc1 (stereo not given),-10%,35µM*,-7%,5%,-11%,5
Cc1ccc(/C=C2/C(=O)ON=C2c2ccccc2)o1,-6%,4µM*,-3%,-21%,-6%,1
Cc1noc(C)c1C(=O)Nc1nccs1,2%,-23%,-1%,-19%,-18%,/
N#Cc1ccc(C(=O)N/N=C/c2cn(CC(=O)O)c3ccccc23)c(F)c1,-15%,-21%,0%,-9%,?,-1
COc1ccc(Cn2c3nc4ccccc4nc3c3c(=O)n(Cc4ccco4)cnc32)cc1,?,/,0%,10µM*,/,-3
CCC1(C(=O)O)NC(c2cccc(OC)c2O)C2C(=O)N(c3ccccc3)C(=O)C21 (stereo not given),1%,12%,0%,-12%,0%,5

# Compound activity: PubChem BioAssay, National Center for Advancing Translational Sciences (NCATS)
